# Most compounds without a hit are left out; they make up all but 18% or so of the library.
# Gal4-VP16 FLuc – VP16 counterscreen qHTS for inhibitors of ROR gamma transcriptional activity; Drosophila S2 Gal4-VP16 UAS-luciferase, luminescence, 20 h; Potency, µM (top dose mostly 53.6 µM), for inactives: at the highest dose activity, negative = inhibition, actives largely listed as inhibitors; hit rate 3.5% among 310,000;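 further: Gal4-VP16 expression switched on by copper sulfate through the metallothionein promoter; potency means the concentration at half of the fitted maximal effect; nearly all actives have a fitted effect of over 50% in size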
# RORgamma inh – qHTS for inhibitors of ROR gamma transcriptional activity; Potency, µM (titrated, usually from 53.6 µM), for inactives: top-dose activity change, negative = inhibition, actives largely listed as inhibitors; hit rate 5.4% among 310,000; Drosophila S2 Gal4-RORgamma UAS-luciferase reporter, 20 h; AID 2551, 2010; further: potency means the concentration at half of the fitted maximal effect; nearly all actives have a fitted effect of over 60% in size
# Target sequence (P51450 whole entry, looked up, the tested form may be a part): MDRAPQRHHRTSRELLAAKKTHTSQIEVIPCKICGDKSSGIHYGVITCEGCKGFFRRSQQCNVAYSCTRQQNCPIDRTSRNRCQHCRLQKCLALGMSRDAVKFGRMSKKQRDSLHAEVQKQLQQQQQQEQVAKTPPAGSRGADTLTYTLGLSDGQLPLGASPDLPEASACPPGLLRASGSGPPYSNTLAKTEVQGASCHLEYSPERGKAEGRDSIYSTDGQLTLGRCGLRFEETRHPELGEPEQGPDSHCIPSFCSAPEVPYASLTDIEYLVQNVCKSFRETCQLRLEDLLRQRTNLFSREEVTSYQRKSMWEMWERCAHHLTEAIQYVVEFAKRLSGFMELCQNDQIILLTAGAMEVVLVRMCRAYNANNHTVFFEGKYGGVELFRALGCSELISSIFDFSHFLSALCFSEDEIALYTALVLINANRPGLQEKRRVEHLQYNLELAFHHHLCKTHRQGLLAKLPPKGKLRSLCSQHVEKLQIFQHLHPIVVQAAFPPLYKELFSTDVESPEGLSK
#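 Drosophila Schneider cells stably carrying a metallothionein-driven Gal4 DBD–ROR gamma fusion and a UAS-Photinus luciferase reporter were exposed to compound for 1 hr, then induced with copper sulfate (700 uM final) for 20 hr at ambient temperature before luminescence reading.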
# IL1B secr inh – qHTS for Inhibitors of Inflammasome Signaling: IL-1-beta AlphaLISA Primary Screen; THP-1 LPS/ATP IL-1B secretion, AlphaLISA, 16 h; hits give low values; activity change, % at 57.5 µM; hit rate 4.7% among 360,000; in the data active means activity change below about -50%; inconclusive means mostly about -30% to -49%
#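 Secreted IL-1B measured by AlphaLISA bead assay after 16 h compound exposure of THP-1 cells; compounds (final up to 57.5 uM) added 1 h before LPS (250 ng/mL) and ATP (1.25 mM) stimulation; lower signal means less secretion.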
# TDP1 cell CPT – qHTS for Inhibitors of human tyrosyl-DNA phosphodiesterase 1 (TDP1): qHTS in cells in presence of CPT. chicken DT40 Tdp1-/-;hTDP1 cells + 20 nM CPT, ATP luminescence, 48 h. Potency, µM (series often up to 46.2 µM), without a hit: top-dose activity change, negative = growth inhibition, most hits filed as inhibitors. hit rate 12% among 420,000. AID 686979, 2013; further: potency means the concentration at half of the fitted maximal effect; nearly all actives have a fitted effect of over 55% in size
#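 Chicken DT40 Tdp1-/- cells complemented with human TDP1, 400 cells/well, exposed to compounds plus 20 nM camptothecin for at least 48 h at 37 C; viability read as ATP content by CellTiter-Glo luminescence.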
# DT40 TDP1 no CPT – qHTS for Inhibitors of human tyrosyl-DNA phosphodiesterase 1 (TDP1): qHTS in cells in absence of CPT; Potency, µM (highest dose often 46.2 µM), for inactives: at the top dose activity change, negative = growth inhibition, usual class: inhibitors; DT40 Tdp1-/- hTDP1 cells, no CPT, ATP luminescence, 48 h; hit rate 15% among 420,000; AID 686978, 2013; further: potency means the concentration at half of the fitted maximal effect; nearly all actives have a fitted effect of over 55% in size
#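 Growth kinetics read by CellTiter-Glo luminescence after ≥48 hr at 37 °C. Cells: DT40 Tdp1-/- stably carrying human TDP1, 400 per well, compound exposure in the absence of CPT (DMSO vehicle).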
# LDHA inh – qHTS assay for inhibitors of human lactate dehydrogenase. L-lactate dehydrogenase A chain (Homo sapiens), P00338. purified LDHA, NADH/diaphorase-resazurin fluorescence; hits give low values. activity change, % (values are at about 110 or 230 µM). hit rate 0.15% among 480,000. AID 1347041, 2019; in the data active means activity change below about -30%; inconclusive means mostly about -25% to -30%;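 further: plate controls were DMSO wells for no effect and wells without enzyme for full effect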
#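 LDH5 2 nM; NADH 0.06 mM, pyruvate 0.2 mM; 200 mM Tris pH 7.4, EDTA, Tween-20; 5 min RT. Detection: diaphorase 0.133 mg/mL + resazurin 37 µM, fluorescence ex540/em590 at 0 and 20 min; normalized to enzyme-free and DMSO wells.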
# * marks the source's active call; other numbers are inactive results; ? = inconclusive; nt = not tested or not shown. Unless noted, the call rests on the fitted dose curve; in most records, active means well fitted curve in the direction sought with a large enough effect; inconclusive means small, poorly fitted or top-dose-only effect, or another doubt; inactive means no such curve, though single readings can be large; an effect the other way counts as inactive or inconclusive. Unless noted, on the % scale 0 is the no-effect control and ±100 the full control effect.
SMILES,Gal4-VP16 FLuc,RORgamma inh,IL1B secr inh,TDP1 cell CPT,DT40 TDP1 no CPT,LDHA inh
Fc1ccc(-c2ccc(CNCc3cccnc3-n3cccn3)o2)cc1,nt,nt,nt,nt,nt,-1
CCC(C)(C)n1nnnc1C(c1ccc2ncccc2c1)N1CCN(c2nc3ccccc3s2)CC1 (stereo unspecified),3%,?,-11,21µM*,?,-1
Cn1c(CCN2CCCC2)nc2cc(NS(=O)(=O)c3ccc(Cl)cc3)ccc21,-8%,-15%,-86*,?,?,-2
CCc1ccc(NC(=O)CSC2=Nc3ccccc3C3=NC(CCC(=O)NCc4ccccc4)C(=O)N23)cc1 (stereo unspecified),nt,nt,nt,?,23µM*,3
Oc1ccccc1/C=N/Nc1ccccc1,-12%,22%,24,-10%,-6%,7
Cc1nc2cc(-c3cccc(F)c3)nn2c(C)c1CCC(=O)NC(C)c1ccccc1 (stereo unspecified),nt,nt,nt,?,?,-11
Fc1cccc(OCc2nnc(-c3ccc(Br)cc3)o2)c1,nt,nt,nt,nt,nt,10
Cc1nnc2sc(SCc3cccc(Cl)c3)nn2c1=O,29%,7%,-100*,-8%,?,-5
OCC1(Cc2ccccc2)CCCN(Cc2c[nH]c3ccccc23)C1 (stereo unspecified),-8%,0%,-65*,12µM*,18µM*,-3
O=C(O)CCNS(=O)(=O)c1ccccc1Cl,nt,nt,nt,nt,nt,10
O=C(c1ccco1)N1N=C(c2c(-c3ccccc3)c3ccccc3[nH]c2=O)CC1c1ccccc1 (stereo unspecified),nt,nt,nt,nt,nt,2
CC1(C(=O)NCc2ccc(Cl)cc2)CCN1C(=O)Cc1cccs1 (stereo unspecified),nt,nt,-19,?,?,-12
CCOC(=O)C(C(=O)OCC)C(C(=O)OCC)(C(=O)OCC)C(C(=O)OCC)C(=O)OCC,nt,nt,nt,nt,nt,7
CN(Cc1ccc2ccccc2c1)C(=O)CCc1ncc(-c2ccccc2F)o1,nt,nt,nt,nt,nt,9
CCCc1cc(=O)oc2cc(C)cc(OC(C)C(=O)NCCCN(C)C)c12 (stereo unspecified),nt,nt,nt,nt,nt,3
O=C(CC1C[C@H](C(=O)N2CCOCC2)[C@@]2(CCC3CCCC3)c3[nH]c4ccccc4c3CCN2C1=O)NCC12CC3CC(CC(C3)C1)C2 (stereo partly specified),nt,nt,?,16µM*,16µM*,0
Cc1cc(N2CCN(Cc3nc(-c4ccc(F)cc4)oc3C)CC2)cc(C)n1,2%,13%,-6,?,?,-3
Cc1nc2ccccc2n1-c1nc(-c2ccco2)cc(C(F)(F)F)n1,8%,-36%,?,3.7µM*,2.9µM*,-2
CCCc1ccc(S(=O)(=O)N2CCN(C(=O)C(CC(C)C)NC(N)=O)CC2)cc1 (stereo unspecified),nt,nt,nt,nt,nt,7
CCOc1ccc2nc3ccc4[nH]onc4c3c2c1,nt,nt,?,?,?,5
CC(C)Sc1ccc(C(=O)Nc2ccc(F)cc2F)cn1,2%,27%,-6,?,23µM*,-10
CCC1(c2ccccc2)ON(c2c(Br)cccc2Br)C1=O (stereo unspecified),nt,nt,-97*,18µM*,16µM*,1
COc1ccc(OC)c(/C=N/NC(=O)CCC(=O)Nc2cccc(Cl)c2)c1,nt,nt,nt,nt,nt,7
CC(C)c1ccc(OCC(=O)N(c2ccccn2)C2CCCCC2)cc1,-84%,?,-11,?,15µM*,2
COCCC(C)NC(=O)Nc1ccc(C#N)cc1 (stereo unspecified),nt,nt,nt,nt,nt,0
CSCCC(NC(=O)c1cccc([N+](=O)[O-])c1)c1nc2ccccc2[nH]1 (stereo unspecified),-1%,0%,0,-6%,-5%,-2
CC(CC#N)N1CCN(C(=O)c2cc3ccccc3[nH]2)CC1 (stereo unspecified),nt,nt,nt,nt,nt,-8

# Assay outcomes: PubChem, National Center for Advancing Translational Sciences (NCATS)
